Bioassay records as filed in PubChem BioAssay.
Most compounds without a hit are left out; they make up all but 5.2% or so of the library.
Sfp PPTase inh – blocks B. subtilis Sfp PPTase activity; 3.5% of 310,000 active; AID 1490; Biochemical Sfp PPTase activity, qHTS; Potency, µM, for inactives: largest response in the series, negative = inhibition, actives largely listed as inhibitors;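 also: the enzyme is Sfp with the accession as filed and its product quenches rhodamine fluorescence; potency is read from the fitted curve at half-maximal effect; 0% = enzyme reaction without inhibitor and -100% = no enzyme wells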
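Reaction rates are the 30-min fluorescence difference (ex 525, em 598 nm) in wells containing 15 nM Sfp, 5 uM rhodamine-CoA and 12.5 uM BHQ-2-YbbR at pH 7.6 with 10 mM MgCl2.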
Tau fibril ThT – tau fibrillization inhibition (ThT binding); Potency, µM (top dose mostly 57.4 µM), without a hit: top-dose activity, negative = inhibition, usual class: inhibitors; P10636; 2.1% of 270,000 active; AID 1460; recombinant tau K18 P301L, heparin-induced fibrillization, ThT fluorescence; also: potency is read from the fitted curve at half-maximal effect; nearly all actives have a fitted effect of over 55% in size
Target sequence (P10636 561-689 P618L limits assumed): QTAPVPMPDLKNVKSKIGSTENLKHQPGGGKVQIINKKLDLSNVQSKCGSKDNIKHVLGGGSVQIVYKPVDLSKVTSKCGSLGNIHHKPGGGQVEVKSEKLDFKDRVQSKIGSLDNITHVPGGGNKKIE
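In this qHTS, human K18 P301L tau is incubated with compound and heparin for 6 hr at 37 C, and Thioflavin T fluorescence then reports fibril load.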
FBPA coupling cs – counter-screen for Giardia aldolase inhibitors: coupling enzyme system; coupling enzyme system counterscreen, AmpLite Red fluorescence; activity change, negative = inhibition, % at 58.2 µM, hits read low; 0.67% of 290,000 active; AID 2472; in the data active = activity change below about -30%
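Counterscreen lacking aldolase: glyceraldehyde-3-phosphate coupling-enzyme reagent preincubated 10 min at RT with compound (at 57.5 uM final), then substrate/coupling system with AmpLite Red added; fluorescence read at 525/598 nm after 20 min RT.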
Tau fluor counter – counter-screen for tau fibril formation inhibitors; tau K18 P301L Alexa594 fluorescence, heparin fibrillization; 0.93% of 280,000 active; AID 1463; Potency, µM (doses to about 57.7 µM), for inactives: top-dose activity change, negative = decrease; also: potency is read from the fitted curve at half-maximal effect; nearly all actives have a fitted effect of over 55% in size
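Human tau K18 P301L (15 uM unlabeled, 0.24 uM Alexa 594-labeled) in 100 mM sodium acetate pH 7 with 20 uM heparin, 6 hr at 37 C. ThT 30 uM added, 1 hr ambient; Alexa 594 FP and total fluorescence read at 555/632 nm.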
Tau FP inhib – inhibitors of human tau fibril formation; P10636; K18 P301L tau heparin fibrillization, Alexa594 FP, 6 h; Potency, µM (series often up to 57.7 µM), inactives show at the highest dose activity, negative = inhibition, actives largely listed as inhibitors; 0.39% of 280,000 active; AID 1468; also: potency is read from the fitted curve at half-maximal effect; nearly all actives have a fitted effect of over 55% in size
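Human K18 P301L fragment (15 uM unlabeled plus 0.24 uM Alexa 594-labeled) in 100 mM sodium acetate pH 7 with compound, aggregation induced by 20 uM heparin for 6 hr at 37 C. ThT (30 uM) added for 1 hr, then Alexa 594 FP read.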
Starred values were filed as active, the others as inactive; [ ] = another dose, or the depositor's remark. Unless noted, calls follow the shape of the dose curve; as a rule, active = well fitted curve in the direction sought with a large enough effect; inconclusive = small, poorly fitted or top-dose-only effect, or another doubt; inactive = no such curve, though single readings can be large; an effect the other way counts as inactive or inconclusive. Unless noted, % is scaled to controls: 0 for no effect and ±100 for the full control effect.

How did O=C(CCN1C(=O)/C(=C/c2ccc(Cl)cc2)SC1=S)Nc1cccc(C(=O)O)c1 do in these assays?
Sfp PPTase inh: -1%; FBPA coupling cs: 7

Results for CN(C)c1ccc(NC(=O)CCCc2ccccc2)cc1 ?
Sfp PPTase inh: 22µM*; Tau fibril ThT: inconclusive; FBPA coupling cs: -11; Tau fluor counter: -6%; Tau FP inhib: 13%

How did Cc1ccc(S(=O)(=O)Nc2ccc(O)c3ccccc23)c(C)c1 do in these assays?
Sfp PPTase inh: 56µM*; FBPA coupling cs: -19

How did CCN(CC)c1ccc(NC(=O)c2ccc3c(c2)c(C)c(C)n3C)cc1 do in these assays?
Sfp PPTase inh: -11%; Tau fibril ThT: 4µM*; FBPA coupling cs: 0; Tau fluor counter: inconclusive; Tau FP inhib: 12%

Results for C=CCn1cccc(/C=C/C(=O)c2ccc(C(C)(C)C)cc2)c1=S ?
Sfp PPTase inh: -21%; Tau fibril ThT: 20µM*; FBPA coupling cs: 2; Tau fluor counter: -11%; Tau FP inhib: 16%

Results for N#C/C(=C\c1ccccc1)C(=O)Nc1sc2c(c1C(N)=O)CCC2 ?
Tau fibril ThT: 1.4µM*; Tau fluor counter: -7%; Tau FP inhib: 8%

Results for Cc1ccccc1/C=N/NC(=O)c1cccnc1 ?
Sfp PPTase inh: 24%; FBPA coupling cs: 2

Results for Cc1ccc(-c2nnc(SCC(=O)NCCC(C)C)nc2-c2ccc(C)cc2)cc1 ?
Tau fibril ThT: -15%; Tau fluor counter: -18%; Tau FP inhib: -1%

Results for CCOC(=O)N=Nc1c2ccccc2c2nc3no[nH]c3nc12 ?
Sfp PPTase inh: 20%; Tau fibril ThT: inconclusive; FBPA coupling cs: -51*; Tau fluor counter: -24%; Tau FP inhib: inconclusive

Results for Nc1cccc2cnccc12 ?
Sfp PPTase inh: 8%; Tau fibril ThT: -13%; FBPA coupling cs: -38*; Tau fluor counter: -8%; Tau FP inhib: -5%

What do the screens show for `O=C(Nc1nc2n(n1)C(c1ccccc1)C=C(c1ccc(Cl)cc1)N2)c1ccco1` (stereo unspecified)?
Tau fibril ThT: inconclusive; Tau fluor counter: -17%; Tau FP inhib: -5%

What do the screens show for `CCOC(=O)CNc1oc(-c2ccccc2)nc1-c1ccccc1`?
Sfp PPTase inh: 0%; Tau fibril ThT: -7%; FBPA coupling cs: 3; Tau fluor counter: -6%; Tau FP inhib: 0%

Results for C[C@@H](O)C(N)C(=O)O (stereo partly specified) ?
Sfp PPTase inh: 11%; FBPA coupling cs: -2

How did COc1cc(SC)ccc1C(=O)NCCOc1ccc(Cl)cc1 do in these assays?
Sfp PPTase inh: -6%; Tau fibril ThT: inconclusive; FBPA coupling cs: 2; Tau fluor counter: -12%; Tau FP inhib: 6%

Results for CNCCCOc1ccc(C(C)(C)c2ccccc2)cc1 ?
Sfp PPTase inh: 56µM*; Tau fibril ThT: -4%; FBPA coupling cs: 1; Tau fluor counter: -7%; Tau FP inhib: 5%

Results for C/C(CC(=O)Nc1ccc(Cl)c(C(F)(F)F)c1)=N\NC(=O)c1cc2ccccc2cc1O ?
Sfp PPTase inh: 21%; Tau fibril ThT: 13µM*; FBPA coupling cs: -2; Tau fluor counter: 16µM*[quencher]; Tau FP inhib: -5%

What do the screens show for `COCCCN=C(c1ccco1)n1c(=S)nc(-c2ccco2)n(CCCOC)c1=S`?
Sfp PPTase inh: 11µM*; Tau fibril ThT: 32µM*; FBPA coupling cs: -33*; Tau fluor counter: -24%; Tau FP inhib: inconclusive

How did O=C(Nc1ccccc1)N1CC=C(c2ccccc2)CC1 do in these assays?
Sfp PPTase inh: 28%; Tau fibril ThT: -24%; FBPA coupling cs: -7; Tau fluor counter: -8%; Tau FP inhib: -1%

What do the screens show for `COc1cccc2sc3ccc(C#CC4(N)CCCCC4)cc3c(=O)c12`?
Sfp PPTase inh: 79µM*; FBPA coupling cs: -8

What do the screens show for `Cc1ccc(C(=O)N2CCN(c3ccc(F)cc3)CC2)cc1NC(=O)c1nsc2ccccc12`?
Tau fibril ThT: inconclusive; Tau fluor counter: -26%; Tau FP inhib: -6%
